From PubChem BioAssay (NCI) come the findings set out here.

Compounds without any hit were thinned out: in the full panel of roughly 79,000, 15% have a hit. A number with no mark means an inactive call. The source made the active and inactive calls. Rule as the data show it: active = growth inhibition above about 70%; inactive = the rest.

The nature of assay [1]: NCI Yeast Anticancer Drug Screen. Data for the rad50 strain (AID 155).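 Also: 0% = growth of vehicle-only cultures of the same strain.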 To be noted: S. cerevisiae rad50 strain growth inhibition, hits give high values. In outline:
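Relative growth inhibition (compound vs vehicle) was measured in yeast with a defined repair-gene alteration.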

Assay [2] can be described thus: NCI Yeast Anticancer Drug Screen. Data for the mec2-1 strain (AID 157). Conditions: S. cerevisiae mec2-1 strain, hits give high values. In outline:
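Using mec2-1 yeast: add compound, measure growth, express inhibition versus vehicle-treated cultures.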

Assay [3] in a line: NCI Yeast Anticancer Drug Screen. Data for the sgs1 mgt1 strain (AID 161).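 Also: 0% = growth of cultures given vehicle only.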 Conditions: S. cerevisiae sgs1 mgt1 strain, hits give high values. The method, boiled down:
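Percent growth inhibition was derived by comparing compound-exposed mutant yeast with vehicle-exposed cultures. The strain carries alterations in DNA damage repair.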

Assay [4] in a line: NCI Yeast Anticancer Drug Screen. Data for the cln2 rad14 strain (AID 165).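 Also: 0% = growth equal to vehicle treated cultures.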 To be noted: S. cerevisiae cln2 rad14 strain, hits give high values. The method, boiled down: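 Yeast strain cln2 rad14, bearing defects in cell cycle control and DNA repair, serves as the test system; values reflect growth inhibition compared with vehicle.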
Assay [5] in a line: NCI Yeast Anticancer Drug Screen. Data for the bub3 strain (AID 167). To be noted: S. cerevisiae bub3 mutant strain, hits give high values. In outline: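 Screening used yeast with an engineered genetic alteration affecting cell cycle control. Compound-exposed cultures were compared with vehicle cultures, and reduced growth was taken as inhibition.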
The nature of assay [6]: NCI Yeast Anticancer Drug Screen. Data for the mlh1 rad18 strain (AID 175). To be noted: S. cerevisiae mlh1 rad18 strain growth inhibition, hits give high values. In outline:
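Steps: expose repair-defective yeast to compound; measure growth; express inhibition against vehicle-treated controls.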

Setting [7] is: at 5.0 µM (retest, dose inferred, filed as 0.5).
[8] abbreviates: at 50.0 µM (retest, dose inferred, filed as 5.0).

For `O=C1CNC(=O)c2cc(N=Cc3cc(Br)ccc3O)ccc2N1`, the growth inhibition in assay [1] (setting [7]) was 10%; in assay [1] (setting [8]) it was 95% (active); in assay [1] (at 50.0 µM), 82% (active); in assay [2] (setting [7]), 8%; in assay [2] (setting [8]), 98% (active); in assay [2] (at 50.0 µM), 62%. Besides, the growth inhibition in assay [3] (setting [7]) was 13%; in assay [3] (setting [8]) it was 96% (active); in assay [3] (at 50.0 µM) it was 93.5% (active); in assay [4] (setting [7]) it was 2%; in assay [4] (setting [8]), 30%; in assay [4] (at 50.0 µM), 22.6%. The growth inhibition in assay [5] (setting [7]) was -1%; in assay [5] (setting [8]) it was 95% (active); in assay [5] (at 50.0 µM), 43.4%; in assay [6] (setting [7]), 12%; in assay [6] (setting [8]), 97% (active); in assay [6] (at 50.0 µM) it was 71.9% (active).

Turning to `O=C1CNCCCN2CCN(CCCNCC(=O)Nc3ccc(cc3)S(=O)(=O)c3ccc(cc3)NC(=O)CNCCCN3CCN(CCCNCC(=O)Nc4ccc(cc4)S(=O)(=O)c4ccc(cc4)N1)CC3)CC2`, the growth inhibition in assay [1] (setting [7]) was 1%; in assay [1] (setting [8]), 99% (active); in assay [1] (at 50.0 µM), 98.8% (active); in assay [2] (setting [7]), -25%; in assay [2] (setting [8]), 99% (active); in assay [2] (at 50.0 µM) it was 98.8% (active). For the same compound, the growth inhibition is -14% in assay [3] (setting [7]); 99% (active) in assay [3] (setting [8]); 99% (active) in assay [3] (at 50.0 µM); -5% in assay [4] (setting [7]); 99% (active) in assay [4] (setting [8]); 96.8% (active) in assay [4] (at 50.0 µM). For the same compound, the growth inhibition was -3% in assay [5] (setting [7]); 99% (active) in assay [5] (setting [8]); 97.8% (active) in assay [5] (at 50.0 µM); -11% in assay [6] (setting [7]); 99% (active) in assay [6] (setting [8]); 98.7% (active) in assay [6] (at 50.0 µM).

For `COc1ccc2c(c1)CCC/C2=N\NS(=O)(=O)c1c(C)cc(C)cc1C`, the growth inhibition in assay [1] (setting [7]) is 15%; in assay [1] (setting [8]), 59%; in assay [1] (at 50.0 µM), 26.2%; in assay [2] (setting [7]), 16%; in assay [2] (setting [8]), 60%; in assay [2] (at 50.0 µM), -43.2%. In addition, the growth inhibition is 16% in assay [3] (setting [7]); 38% in assay [3] (setting [8]); 37.1% in assay [3] (at 50.0 µM); 8% in assay [4] (setting [7]); 68% in assay [4] (setting [8]); 73.5% (active) in assay [4] (at 50.0 µM). Also, the growth inhibition in assay [5] (setting [7]) is 11%; in assay [5] (setting [8]) it was 52%; in assay [5] (at 50.0 µM), 54.8%; in assay [6] (setting [7]) it was 26%; in assay [6] (setting [8]) it was 75% (active); in assay [6] (at 50.0 µM), 5.7%.

For `CCN(CC)CCOc1c(I)cc(I)cc1I`, the growth inhibition was 2% in assay [1] (setting [7]); 98% (active) in assay [1] (setting [8]); 84.3% (active) in assay [1] (at 50.0 µM); 0% in assay [2] (setting [7]); 98% (active) in assay [2] (setting [8]); 82.4% (active) in assay [2] (at 50.0 µM). Also, the growth inhibition in assay [3] (setting [7]) was 12%; in assay [3] (setting [8]) it was 99% (active); in assay [3] (at 50.0 µM), 96.5% (active); in assay [4] (setting [7]) it was 7%; in assay [4] (setting [8]) it was 98% (active); in assay [4] (at 50.0 µM), 98.2% (active). The growth inhibition was 6% in assay [5] (setting [7]); 98% (active) in assay [5] (setting [8]); 84.8% (active) in assay [5] (at 50.0 µM); 1% in assay [6] (setting [7]); 99% (active) in assay [6] (setting [8]); 99.2% (active) in assay [6] (at 50.0 µM).

Take `CCCCCCCCCCCCNC(=O)C[n+]1cccc(C(=O)N(C)C)c1`: the growth inhibition was -5% in assay [1] (setting [7]); 33% in assay [1] (setting [8]); 68.3% in assay [1] (at 50.0 µM); -24% in assay [2] (setting [7]); -13% in assay [2] (setting [8]); 58% in assay [2] (at 50.0 µM). Further, the growth inhibition was -17% in assay [3] (setting [7]); 46% in assay [3] (setting [8]); 91.4% (active) in assay [3] (at 50.0 µM); -15% in assay [4] (setting [7]); 13% in assay [4] (setting [8]); 24.6% in assay [4] (at 50.0 µM). Further, the growth inhibition is -9% in assay [5] (setting [7]); 21% in assay [5] (setting [8]); 3.35% in assay [5] (at 50.0 µM); 7% in assay [6] (setting [7]); 44% in assay [6] (setting [8]); 53.4% in assay [6] (at 50.0 µM).

For the compound `CCC(CC)C(c1ccc(O)cc1)c1ccc(O)cc1`, the growth inhibition in assay [1] (setting [7]) was 92% (active); in assay [1] (setting [8]), 99% (active); in assay [1] (at 50.0 µM), 99.5% (active); in assay [2] (setting [7]), 83% (active); in assay [2] (setting [8]), 100% (active); in assay [2] (at 50.0 µM), 99.5% (active). The growth inhibition in assay [3] (setting [7]) is 88% (active); in assay [3] (setting [8]), 77% (active); in assay [3] (at 50.0 µM), 99.6% (active); in assay [4] (setting [7]), 97% (active); in assay [4] (setting [8]), 100% (active); in assay [4] (at 50.0 µM), 99.2% (active). Also, the growth inhibition in assay [5] (setting [7]) is 75% (active); in assay [5] (setting [8]) it was 98% (active); in assay [5] (at 50.0 µM) it was 99.7% (active); in assay [6] (setting [7]), 95% (active); in assay [6] (setting [8]), 100% (active); in assay [6] (at 50.0 µM) it was 99.5% (active).

For the compound `Cn1cnc([N+](=O)[O-])c1Sc1ccc(Cl)cc1`, the growth inhibition in assay [1] (setting [7]) was 16%; in assay [1] (setting [8]), 93% (active); in assay [1] (at 50.0 µM), 93.8% (active); in assay [2] (setting [7]), 8%; in assay [2] (setting [8]) it was 92% (active); in assay [2] (at 50.0 µM) it was 76.9% (active). The growth inhibition in assay [3] (setting [7]) is 11%; in assay [3] (setting [8]), 98% (active); in assay [3] (at 50.0 µM), 90.9% (active); in assay [4] (setting [7]), 2%; in assay [4] (setting [8]), 61%; in assay [4] (at 50.0 µM) it was 42.2%. Further, the growth inhibition in assay [5] (setting [7]) is 0%; in assay [5] (setting [8]), 92% (active); in assay [5] (at 50.0 µM), 83.2% (active); in assay [6] (setting [7]), 5%; in assay [6] (setting [8]), 97% (active); in assay [6] (at 50.0 µM), 90.3% (active).

On to `Cc1c(Cl)ccc2c1NC(=O)C2(O)CC(=O)c1ccc(Cl)cc1` (stereo not given), for which the growth inhibition in assay [1] (setting [7]) is 13%; in assay [1] (setting [8]) it was 98% (active); in assay [1] (at 50.0 µM), 99.2% (active); in assay [2] (setting [7]) it was 14%; in assay [2] (setting [8]) it was 99% (active); in assay [2] (at 50.0 µM) it was 99% (active). The growth inhibition is 31% in assay [3] (setting [7]); 100% (active) in assay [3] (setting [8]); 99.2% (active) in assay [3] (at 50.0 µM); 31% in assay [4] (setting [7]); 98% (active) in assay [4] (setting [8]); 99.3% (active) in assay [4] (at 50.0 µM). The growth inhibition is 14% in assay [5] (setting [7]); 99% (active) in assay [5] (setting [8]); 99.3% (active) in assay [5] (at 50.0 µM); 13% in assay [6] (setting [7]); 99% (active) in assay [6] (setting [8]); 99.2% (active) in assay [6] (at 50.0 µM).

As to `S=C(Nc1ccc(Cl)c(Cl)c1)N1c2ccccc2-n2cccc2C1c1cccnc1` (stereo not given), the growth inhibition in assay [1] (setting [7]) was 49%; in assay [1] (setting [8]) it was 99% (active); in assay [1] (at 50.0 µM), 80.8% (active); in assay [2] (setting [7]), 46%; in assay [2] (setting [8]), 99% (active); in assay [2] (at 50.0 µM) it was 84.5% (active). Moreover, the growth inhibition in assay [3] (setting [7]) is 59%; in assay [3] (setting [8]), 94% (active); in assay [3] (at 50.0 µM), 85% (active); in assay [4] (setting [7]) it was 91% (active); in assay [4] (setting [8]) it was 94% (active); in assay [4] (at 50.0 µM), 84.7% (active). Moreover, the growth inhibition in assay [5] (setting [7]) was 72% (active); in assay [5] (setting [8]), 89% (active); in assay [5] (at 50.0 µM), 84% (active); in assay [6] (setting [7]), 45%; in assay [6] (setting [8]), 100% (active); in assay [6] (at 50.0 µM), 87.8% (active).

Turning to `COc1ccc(C23OCCN2C(=O)c2ccccc23)cc1` (stereo not given), the growth inhibition in assay [1] (setting [7]) is 4%; in assay [1] (setting [8]), -3%; in assay [1] (at 50.0 µM), 97% (active); in assay [2] (setting [7]), -15%; in assay [2] (setting [8]), -6%; in assay [2] (at 50.0 µM), 97.1% (active). Moreover, the growth inhibition in assay [3] (setting [7]) was -4%; in assay [3] (setting [8]) it was 2%; in assay [3] (at 50.0 µM), 97.5% (active); in assay [4] (setting [7]), -4%; in assay [4] (setting [8]) it was -2%; in assay [4] (at 50.0 µM), 92.7% (active). Also, the growth inhibition in assay [5] (setting [7]) is -31%; in assay [5] (setting [8]), -2%; in assay [5] (at 50.0 µM), 96.3% (active); in assay [6] (setting [7]), -10%; in assay [6] (setting [8]), -2%; in assay [6] (at 50.0 µM) it was 97.9% (active).
